Inconclusive results are not listed. Active and inactive are the calls of the source. Unless noted, calls follow the shape of the dose curve; as a rule, active = well fitted curve in the direction sought with a large enough effect; inconclusive = small, poorly fitted or top-dose-only effect, or another doubt; inactive = no such curve, though single readings can be large; an effect the other way counts as inactive or inconclusive.

Assay [1] in a line: qHTS for compounds that reverse cellular toxicity of Amyloid beta (A-beta) peptide in yeast: LOPAC Validation Assay (AID 720559).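 Also: plate controls were DMSO for no effect and equimolar ferric chloride plus clioquinol rescue for full effect.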 The conditions noted are these: Potency: rescue of growth toxicity. Summed up: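 Here, A-beta-toxic yeast grow with test compounds at 30 C for 48 hr before optical density at 600 nm is recorded; data are normalized against DMSO and the FeCl3-clioquinol control.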
On the technique in general: In qHTS, concentration-response curves come from the screen itself.

A short description of assay [2]: qHTS for Activators of Parkin Expression: LOPAC Validation Assay (NLuc Reporter) (AID 720572). A digest of the protocol:
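NLuc signal, read 10 min after reagent and following a prior FLuc read, is normalized to DMSO (0) and positive controls (100%). Cells: neuronal Parkin-promoter coincidence reporter line; compounds tested 7-point, 24 h, 37 C, 5% CO2.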

Assay [3] can be described thus: qHTS for Activators of Parkin Expression: LOPAC Validation Assay (FLuc Reporter) (AID 720573). A digest of the protocol: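 Readout is FLuc luminescence from neuronal reporter cells (Parkin promoter, FLuc plus NLuc) after 24 h compound exposure in dose response. Values normalized to neutral DMSO and positive-control compounds.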
Assay [4] has as its target T1, Hexokinase-4 (Homo sapiens) + Glucokinase regulatory protein (Homo sapiens) (UniProt P35557+Q14397). Description: qHTS assay for inhibitors of recombinant human GCK-GKRP interaction: Diaphorase-coupled assay (AID 743205). Summed up:
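Signal derives from resorufin generated by diaphorase, linked to GCK turnover of glucose (5 mM) and ATP (0.4 mM). Enzyme complex was added after a 20-minute compound preincubation and monitored for 30 minutes.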

Assay [5] has as its target T1, Hexokinase-4 (Homo sapiens) + Glucokinase regulatory protein (Homo sapiens). Kind of assay: qHTS assay for inhibitors of recombinant human GCK-GKRP interaction: ADP-Glo assay (AID 743206). Also: potency is read from the fitted curve at half-maximal effect. A digest of the protocol:
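Pin-transferred compounds meet a 15 nM GST-GCK/15 nM FLAG-GKRP/2 uM S6P mix (dispense concentrations). ATP is then added to 0.4 mM final with 5 mM glucose, and the reaction runs 60 min at room temperature. ADP is quantified luminescently.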

For assay [6] the target is unchanged. Kind of assay: qHTS assay for inhibitors of recombinant human GCK-GKRP interaction: HTRF assay (AID 743207).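 Also: 0% = DMSO with GCK present and -100% = DMSO wells lacking GCK.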 A digest of the protocol: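 Titration screening format: recombinant GST-GCK and FLAG-GKRP at 5 nM, S6P at 2 uM, labelled anti-tag antibodies, 60 min at RT, dual-wavelength HTRF readout.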
In assay [7] the target is Arylsulfatase A (Homo sapiens) (UniProt P15289). Description: qHTS screen for enhancers of Arylsulfatase A (ASA1): LOPAC Validation Assay (AID 720538). Summed up: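 Cell-based enhancement test: residual ASA activity in SV40-transformed I179S patient fibroblasts is measured by pNCS turnover (0.5mM final, 14h, room temperature) following 48h compound incubation; higher fluorescence indicates activation.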
Sequence of Arylsulfatase A (Homo sapiens) (P15289 whole entry, looked up): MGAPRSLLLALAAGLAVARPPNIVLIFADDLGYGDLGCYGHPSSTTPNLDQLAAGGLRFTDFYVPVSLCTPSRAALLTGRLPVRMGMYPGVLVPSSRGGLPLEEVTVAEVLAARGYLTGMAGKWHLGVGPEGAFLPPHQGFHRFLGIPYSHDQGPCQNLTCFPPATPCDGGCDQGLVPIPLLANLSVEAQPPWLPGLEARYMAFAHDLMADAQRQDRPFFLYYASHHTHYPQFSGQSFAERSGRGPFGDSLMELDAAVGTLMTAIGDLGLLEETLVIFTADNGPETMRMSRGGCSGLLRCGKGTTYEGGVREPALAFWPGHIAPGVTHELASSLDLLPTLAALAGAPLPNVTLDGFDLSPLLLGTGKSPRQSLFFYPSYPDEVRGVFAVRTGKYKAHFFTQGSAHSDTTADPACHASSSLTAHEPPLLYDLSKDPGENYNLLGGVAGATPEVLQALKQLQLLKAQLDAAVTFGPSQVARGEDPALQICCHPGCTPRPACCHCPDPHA

Assay [8] in a line: qHTS Assay for Identifying Gametocytocidal Compounds (AID 743244). Also: potency is read from the fitted curve at half-maximal effect.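 As to max response: % is scaled to controls: 0 for no effect and ±100 for the full control effect; actives lower the fluorescent signal which means gametocytes are killed.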 The conditions noted are these: P. falciparum 3D7 stage III-V gametocytes, alamarBlue, 72 h; max response: stronger effect = lower value. Summed up:
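Stage III-V P. falciparum 3D7 gametocytes, 20,000 per well, were exposed to compounds for 72 h at 37C, 5% CO2. AlamarBlue was then added for 24 h and viability was read as fluorescence at Ex 525/Em 598 nm.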

Assay [9] can be described thus: qHTS profiling for inhibitors of Plasmodium falciparum (3D7) proliferation (AID 743322).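 Also: infected erythrocytes exposed to compound for 72 h before lysis; 100% = DMSO vehicle wells and 0% = 0.29 µM artemisinin.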 The settings on record: P. falciparum 3D7 proliferation; at 28.7 µM (top of the series) unless noted. Summed up:
(§1)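 Parasite DNA was quantified by SYBR Green I fluorescence (ex 485, em 535 nm) after overnight lysis in saponin/Triton buffer at room temperature. Cultures at 0.3% parasitemia and 2.5% hematocrit were first exposed to compound for 72 h at 37 C; signals were normalised to artemisinin (0.29 uM) and vehicle wells.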

Assay [10] is described as follows: qHTS profiling for inhibitors of Plasmodium falciparum (DD2) proliferation (AID 743323; call rule not given here). The conditions noted are these: lower = more inhibition; at 28.7 µM (top of the series) unless noted. Summed up:
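Parasite DNA quantified by SYBR Green fluorescence (ex 485, em 535 nm) after saponin/Triton lysis and overnight dark incubation. Cultures: 0.3% parasitemia, 2.5% hematocrit, 72 h, 37 C; data scaled between DMSO and 0.29 uM artemisinin.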

Assay [11] is described as follows: qHTS profiling for inhibitors of Plasmodium falciparum (HB3) proliferation (AID 743324).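 Also: 100% = DMSO vehicle wells and 0% = artemisinin-treated control wells.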 The settings on record: Plasmodium falciparum HB3 blood-stage proliferation; at 28.7 µM (top of the series) unless noted. Summed up:
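SYBR Green fluorescence (485 ex/535 em) of lysed cultures, incubated overnight at room temperature in the dark, quantifies parasite DNA. Infected erythrocytes at 0.3% parasitemia and 2.5% hematocrit were exposed 72 h; values normalized to DMSO and 0.29 uM artemisinin controls.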

Assay [12] can be described thus: qHTS profiling of the MIPE4 collection as inhibitors of Plasmodium falciparum (3D7) proliferation (AID 743344; call rule not given here;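 also: scaled between DMSO vehicle wells and 0.29 µM artemisinin as full inhibition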). The settings on record: P. falciparum 3D7 in erythrocytes, SYBR Green DNA fluorescence, 72 h; at 28.5 µM (top of the series). Summed up:
as §1

Assay [13] in a line: qHTS profiling of the MIPE4 collection as inhibitors of Plasmodium falciparum (DD2) proliferation (AID 743345; call rule not given here). The conditions noted are these: P. falciparum Dd2 in erythrocytes, SYBR Green DNA, 72 h; at 28.5 µM (top of the series). Summed up:
as §1

A short description of assay [14]: qHTS profiling of the MIPE4 collection as inhibitors of Plasmodium falciparum (DD2) proliferation (Rep 2) (AID 743346; call rule not given here). The conditions noted are these: P. falciparum Dd2 in erythrocytes, SYBR Green DNA, 72 h; at 28.5 µM (top of the series). Summed up:
as §1

Assay [15] is described as follows: qHTS profiling of the MIPE4 collection as inhibitors of Plasmodium falciparum (HB3) proliferation (AID 743347; call rule not given here;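 also: plate controls were DMSO vehicle wells for no effect and artemisinin wells for full effect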). The conditions noted are these: P. falciparum HB3 in erythrocytes, SYBR Green DNA, 72 h; at 28.5 µM (top of the series). Summed up:
as §1

T1 sequence (P35557 whole entry, looked up): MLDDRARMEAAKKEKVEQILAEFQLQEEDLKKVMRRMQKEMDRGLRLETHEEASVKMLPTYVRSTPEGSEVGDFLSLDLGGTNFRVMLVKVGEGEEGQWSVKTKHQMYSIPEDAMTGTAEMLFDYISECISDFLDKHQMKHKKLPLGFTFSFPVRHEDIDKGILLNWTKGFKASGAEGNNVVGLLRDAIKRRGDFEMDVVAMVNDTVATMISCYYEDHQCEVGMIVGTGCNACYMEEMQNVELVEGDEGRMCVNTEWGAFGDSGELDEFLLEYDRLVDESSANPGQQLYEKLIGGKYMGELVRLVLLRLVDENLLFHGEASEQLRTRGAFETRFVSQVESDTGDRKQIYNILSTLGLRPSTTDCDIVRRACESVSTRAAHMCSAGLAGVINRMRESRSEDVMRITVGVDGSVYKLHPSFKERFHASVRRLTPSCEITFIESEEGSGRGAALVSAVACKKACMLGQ
T1 sequence (Q14397 whole entry, looked up): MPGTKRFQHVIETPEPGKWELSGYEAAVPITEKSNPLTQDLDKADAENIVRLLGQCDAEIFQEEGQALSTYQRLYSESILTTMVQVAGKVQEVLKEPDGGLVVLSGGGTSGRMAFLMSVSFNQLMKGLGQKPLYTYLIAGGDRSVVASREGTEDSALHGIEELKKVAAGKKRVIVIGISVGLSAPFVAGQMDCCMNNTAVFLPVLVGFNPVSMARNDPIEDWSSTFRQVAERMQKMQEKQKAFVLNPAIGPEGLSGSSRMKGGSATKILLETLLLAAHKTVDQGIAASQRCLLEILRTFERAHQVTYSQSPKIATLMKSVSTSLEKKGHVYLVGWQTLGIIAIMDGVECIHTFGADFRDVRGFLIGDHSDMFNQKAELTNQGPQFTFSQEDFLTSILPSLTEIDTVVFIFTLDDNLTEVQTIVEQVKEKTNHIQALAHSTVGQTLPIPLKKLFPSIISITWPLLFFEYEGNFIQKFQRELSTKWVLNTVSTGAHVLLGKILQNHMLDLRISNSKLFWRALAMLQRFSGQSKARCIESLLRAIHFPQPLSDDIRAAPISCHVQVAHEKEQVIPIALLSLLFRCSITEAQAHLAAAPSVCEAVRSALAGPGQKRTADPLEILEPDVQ

For `CN=c1nc(-c2ccccc2)n(-c2ccccc2)s1`, the Potency entry in assay [1], in assay [2], in [3], in assay [5] and in [6] was “inactive” each time. Further, the result in assay [4] was inactive.

As to `O=C(O)[C@@H]1C[C@@H](C(=O)O)N1`, the Potency result in assay [7], in [2], in [3], in [5] and in [6] was “inactive” each time. Also, the outcome in assay [4] was inactive. Besides, the max response in [8] was 6.85% (inactive).

Turning to `NCCNC(=O)c1ncsc1-c1cccc(F)c1`, the Potency result in assay [7], in [2], in [3], in assay [5] and in [6] was “inactive” in each case. In addition, in assay [4], the outcome was inactive. Moreover, in assay [8], the max response was 3.56% (inactive).

Turning to `CC[C@@H](C)[C@H]1O[C@]2(CC[C@H]1C)C[C@@H]1C[C@@H](CC=C(C)[C@@H](O[C@H]3C[C@H](OC)[C@@H](O[C@H]4C[C@H](OC)[C@@H](O)[C@H](C)O4)[C@H](C)O3)[C@@H](C)C=CC=C3CO[C@@H]4[C@H](O)C(C)=C[C@@H](C(=O)O1)[C@]34O)O2`, the Potency result in [7], in assay [5] and in assay [6] was “inactive” in each case. Further, in assay [4], the outcome was inactive. Also, the Potency in [8] was 2.64 µM (active). For the same compound, in assay [9], the remaining parasite growth % (stronger effect = lower value) is -0.904%. Further, in assay [10], the activity, percent of control is -0.0225%. Further, the remaining proliferation (% of control), lower = more inhibition in assay [11] was -0.425%. For the same compound, in assay [12], the parasite growth, % of DMSO control worked out at 35.5%. In addition, the parasite growth remaining, % of DMSO control (lower = more inhibition) in assay [13] was found to be 6.32%. Also, the parasite growth, % of control (lower = inhibition) in [14] was found to be 38.4%. In assay [15], the growth, % of control was 12.5%.

On to `O=C(O)CC1CCCc2ccccc2C1O` (centres undefined), for which the Potency entry in [7], in assay [2], in assay [3], in assay [5] and in [6] was “inactive” each time. Further, in assay [4], the outcome was inactive. The max response in assay [8] is 12.4% (inactive).

As to `O=C(Nc1cccc(C(=O)Nc2ccc(S(=O)(=O)O)c3cc(S(=O)(=O)O)cc(S(=O)(=O)O)c23)c1)Nc1cccc(C(=O)Nc2ccc(S(=O)(=O)O)c3cc(S(=O)(=O)O)cc(S(=O)(=O)O)c23)c1`, the Potency entry in assay [7], in [2], in assay [3] and in assay [6] was “inactive” throughout. Moreover, in assay [5], the Potency was 22.4 µM (active). The max response in assay [8] is -0.217% (inactive). Besides, in [12], the parasite growth, % of DMSO control amounted to 84.7%. Further, the parasite growth remaining, % of DMSO control (lower = more inhibition) in [13] is 91.3%. The parasite growth, % of control (lower = inhibition) in [14] was determined as 111%. The compound further showed a growth, % of control in [15] of 83.4%.

As for `CN(C)c1ccc(/C=C2\C(=O)Nc3ccccc32)cc1`, the Potency result in assay [7], in [2] and in assay [5] was “inactive” each time. For the same compound, the result in assay [4] was inactive.

For the compound `CN1CCc2cc(NC(=O)Nc3cccnc3)ccc21`, the Potency result in [7], in [2], in [5] and in [6] was “inactive” in each case. Moreover, in assay [4], the outcome was inactive.

Turning to `COc1ccccc1N1CCN(CCN(C(=O)c2ccc(I)cc2)c2ccccn2)CC1`, the Potency result in [7], in assay [2], in [3] and in assay [5] was “inactive” in each case. Also, the outcome in assay [4] was inactive. The max response in [8] was 4.76% (inactive).
